# Most compounds without a hit are left out; they make up all but 3.1% or so of the library.
# PAX8 inh HTS: PAX8 transcriptional activity inhibition; RMG-I TPO-luciferase reporter, SteadyGlo, 24 h; inhibition, % at 12.6 µM; hit rate 1.2% among 360,000; AID 652154;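 active means mean replicate inhibition at least 60% with every replicate also reaching 60%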;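 further: luciferase light reporting Pax8 driven TPO promoter activity; plate controls were median of neutral control wells for no effect and mitoxantrone controls for full effect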
# EWS-Fli inh: inhibitors of EWS/Fli oncoprotein transcriptional activity. A673 NR0B1-luciferase reporter, viability-normalised. inhibition, % at 12.6 µM. hit rate 0.67% among 350,000. AID 651661;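 active means mean inhibition of at least 50% after viability correction, with every replicate also passing that limit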;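 further: firefly luciferase signal divided by Alamar Blue viability fluorescence both relative to DMSO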
# TWEAK Fn14 block: TWEAK-Fn14 signaling inhibition; TWEAK-stimulated Fn14 reporter cells, luciferase luminescence, 8 h; inhibition, % at 10 µM; hit rate 2% among 360,000; AID 1159606; in the data active means inhibition above about 50%
# TROY signal inh: blocks TROY-dependent signaling in reporter cells. Q293 LMP1-TROYcd NF-kB luciferase reporter, 4 h. inhibition, % at 10 µM. hit rate 0.98% among 360,000. AID 1347056;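 active means compounds whose plate-normalised and pattern-corrected inhibition of the luciferase reporter signal at the single screening dose is 50% or more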
# LMP1 NFkB inh: inhibitors of Epstein-Barr LMP1-induced NF-kappaB reporter. hit rate 0.69% among 350,000. inhibition, % at 12.5 µM. LMP1-induced NF-kappaB luciferase reporter cells, luminescence; in the data active means inhibition above about 41%;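 further: 0% = neutral control wells and 100% = reference inhibitor control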
# LGR2 antag: blocks bursicon-induced cAMP signaling via Drosophila LGR2 | HEK293 LGR2, CRE-luciferase, bursicon-stimulated, 4 h | inhibition, % at 9.99 µM | hit rate 0.35% among 380,000 | AID 720647;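 active means drop in luminescence signal, shown as inhibition above about 50% in the replicate tests, limit read from the data, passing the limit was not always enough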;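 further: agonist challenge used bursicon conditioned medium at about half maximal strength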
# Active calls of the source: *; ? = inconclusive; nt = no result shown.
SMILES,PAX8 inh HTS,EWS-Fli inh,TWEAK Fn14 block,TROY signal inh,LMP1 NFkB inh,LGR2 antag
C[C@@H]1CN([C@@H](C)CO)C(=O)c2cc(NS(C)(=O)=O)ccc2O[C@@H](C)CCCCO[C@H]1CN(C)S(=O)(=O)c1ccc(Cl)cc1,-9,-16,nt,nt,nt,1
COc1ccc([N+](=O)[O-])c(S(=O)(=O)c2ccccc2)n1,103*,25,97*,72*,nt,104*
COc1ccc(-c2ccc3oc(-c4ccsc4)cc(=O)c3c2)cc1F,-113,-60,-28,-69,-16,-25
C[C@@H]1CN([C@@H](C)CO)C(=O)CCCn2nncc2CO[C@H]1CN(C)Cc1ccc(C(=O)O)cc1,2,-2,nt,nt,nt,-8
Nc1cccnc1S(=O)(=O)c1ccccc1,-3,-8,-5,0,-2,-2
O=C(C1CCC1)N1CC2(C1)[C@H](c1ccccc1)[C@@H](CO)N2CCC(F)(F)F,nt,nt,nt,nt,nt,6
Cc1cc(Cl)cc2sc(NC(=O)c3ccco3)nc12,nt,nt,6,-56,-38,nt
FC(F)(F)c1nnc2c(Sc3ccccc3)nc3ccc(Cl)cc3n12,113*,nt,53*,-6,-70,nt
COc1ccc(-c2[nH]nc3nc(N4CCN(C(=O)c5ccoc5)CC4)cc(C(F)(F)F)c23)cc1,34,55*,38,34,1,-7
CCS(=O)(=O)N1CCCCN2[C@H](CO)[C@@H](c3ccc(-c4ccccc4C)cc3)[C@@H]2C1,-2,6,nt,nt,nt,5
CCOc1cccc(CNc2nnnn2C)c1,1,-5,-15,5,79*,-8
CCc1cc[n+](C2=C([O-])c3ccccc3C(=O)/C2=N\S(=O)(=O)c2cccs2)cc1,87*,3,16,24,3,17
O=C(N[C@@H]1CC[C@H](CCn2cc(C3(O)CCCC3)nn2)O[C@H]1CO)C1CCCCC1,0,6,nt,nt,nt,-26
Cc1cc(=O)[nH]c(N/N=C/c2ccc(C)o2)n1,41,0,3,4,48*,-6
O=C(c1ccncc1)N1CC2(C1)[C@@H](c1ccccc1)[C@H](CO)N2C(=O)CC1CC1,-9,6,nt,nt,nt,-4
N#CC1(NC(=O)Cn2ncc(Cl)c(Cl)c2=O)CCCCC1,91*,?,78*,55*,-43,-10
CC(=O)c1ccc(NC(=O)CSc2nc(N3CCOCC3)nc(N3CCOCC3)n2)cc1,-90,-53,-20,-34,-10,-24
Cc1cc(N2CCCCC2)n2ncc(-c3ccccc3)c2n1,nt,nt,81*,77*,-33,nt
CCC(=O)c1ccc(N2CCN(C(=O)COc3ccc(F)cc3)CC2)c(F)c1,nt,nt,81*,nt,3,nt
COc1cc(C=c2c3ccccc3n3c2cc(-c2ccccc2)[n+]3C)cc(OC)c1OC,93*,8,17,8,7,7
C[C@@H]1CN([C@H](C)CO)C(=O)c2cc(NC(=O)Nc3ccc(C(F)(F)F)cc3)ccc2O[C@@H](C)CCCCO[C@@H]1CN(C)C(=O)c1ccccc1,88*,-4,nt,nt,nt,12
C[C@@H]1CCCCO[C@@H](CN(C)CC2CCCCC2)[C@H](C)CN([C@H](C)CO)C(=O)c2cc(NC(=O)c3ccccc3)ccc2O1,14,12,nt,nt,nt,5
Cc1cc(S(=O)(=O)NCc2ccccc2)ccc1OCC(=O)Nc1cccc([N+](=O)[O-])c1,37,21,52*,42,11,-10
COc1ccccc1CNc1nc(NCc2ccccc2)nc2ccsc12,45,17,0,50*,nt,33
CN1[C@@H]2c3ccc(-c4ccccc4)c(=O)n3C[C@H]1[C@H](CO)[C@H]2C(=O)N1CCC(Cc2ccccc2)CC1,nt,-5,nt,nt,nt,1
SMILES,PAX8 inh HTS,EWS-Fli inh,TWEAK Fn14 block,TROY signal inh,LMP1 NFkB inh,LGR2 antag
Nc1ncnc2oc(-c3ccco3)c(-c3ccco3)c12,nt,nt,76*,-6,2,nt
CC(C)c1ccc(/C=N/NC(=O)c2ccc(-n3cnnn3)cc2)cc1,-5,0,65*,26,21,11
O=C(CSc1cccc[n+]1[O-])Nc1cc(S(=O)(=O)N2CCOCC2)ccc1N1CCOCC1,87*,8,3,-1,-6,-6
COC(=O)c1cc(CSc2nc3ccc(C)cc3[nH]2)oc1C,nt,nt,92*,nt,11,nt
CN1CCCN(Cc2ccccc2Br)CC1,-4,12,2,1,-13,14
C[C@H]1CN([C@@H](C)CO)C(=O)c2cc(-c3cccc(C#N)c3)cnc2O[C@@H]1CN(C)C(=O)C1CCC1,0,3,nt,nt,nt,-3
COc1cc(NC(=O)c2ccccc2Cl)c2ncccc2c1,27,58*,0,20,-11,-12
C[C@H]1CN([C@@H](C)CO)C(=O)Cc2cc(NC(=O)c3ccncc3)ccc2O[C@H]1CN(C)Cc1ccc(C(=O)Nc2ccccc2N)cc1,-4,38,nt,nt,nt,-7
C[C@@H]1CCCCO[C@H](CN(C)S(=O)(=O)c2ccc(Cl)cc2)[C@@H](C)CN([C@@H](C)CO)C(=O)c2cc(NC(=O)CCC(F)(F)F)ccc2O1,93*,0,nt,nt,nt,23
CC(=O)Nc1cc(Cl)c(N=Cc2ccc(O)cc2O)cc1Cl,26,0,77*,7,1,nt
CCCCCc1c(-c2ccccc2OC)ncn1CCc1ccccc1OC,99*,43,52*,56*,nt,?
COc1cccc(S(=O)(=O)N2CCCCN3[C@@H](CO)[C@H](c4ccc(C#CC(C)C)cc4)[C@@H]3C2)c1,65*,14,nt,nt,nt,4
C/C(CC(=O)Nc1ccc(N(C)C)cc1)=N\NC(=O)c1ccccc1O,-13,-8,24,56*,11,-20
C[C@@H]1CN([C@H](C)CO)S(=O)(=O)c2ccc(C3=CCCC3)cc2O[C@H]1CN(C)C(=O)C1CCCCC1,nt,7,nt,nt,nt,9
O=C(O)C1CC=CCC1C(=O)N1CC=C(c2ccccc2)CC1 (stereo not drawn),-17,17,78*,42,19,5
C[C@H](CO)N1C[C@H](C)[C@H](CN(C)Cc2ccc3c(c2)OCO3)OCCCC[C@H](C)Oc2ccc(NC(=O)Nc3ccc(C(F)(F)F)cc3)cc2C1=O,108*,76*,nt,nt,nt,10
COC(=O)CCn1nnc(-c2ccc(C(C)C)cc2)n1,-3,nt,68*,50*,?,nt
CCNC(=S)N/N=C/c1ccc(C(=O)O)cc1,-28,-2,5,-11,2,21
O=C(Cc1ccccc1)N1CC[C@@H]2[C@H]1c1cc(-c3cccc(F)c3)ccc1N[C@@H]2CO,68*,16,nt,nt,nt,-11
CN1CCN(CC(=O)c2cc(C(C)(C)C)c(O)c(C(C)(C)C)c2)CC1,-4,9,-10,0,86*,11
CC1(C)CC(=O)C=C(C#CC2(O)CCCCC2)C1,109*,11,64*,8,-6,15
Clc1ccc(Sc2oc(/C=N/n3cnnc3)cc2Br)cc1,1,nt,12,1,-12,nt
COC(=O)c1cc(C(=O)N2CCN(c3ncccn3)CC2)cc([N+](=O)[O-])c1,6,-6,-6,1,-2,-4

# Assay outcomes as filed in PubChem.
